# Bioassay records from PubChem.
# NS1 function inh – qHTS Assay for Inhibitors of Influenza NS1 Protein Function; Potency, µM (top dose mostly 46.1 µM); 270,000 tested, 0.4% active; AID 2326, 2010; calls by dose curve; also: actives are rising curves; nearly all actives have a fitted effect of over 50% in size
#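 Recovery from NS1-induced slow growth read by OD600 in budding yeast switched to galactose assay medium (pH 6.0, -URA) at 1:100 dilution. Compound 23 nl per well; the matching strain lacking NS1 serves as control.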
# Cruzain Triton – qHTS Assay for Promiscuous and Specific Inhibitors of Cruzain (with detergent) | Potency, µM, usual class: inhibitors | purified cruzain, Z-FR-AMC fluorescence, 0.01% Triton | 200,000 tested, 0.43% active | Cruzipain (Trypanosoma cruzi), P25779; also: nearly all actives have a fitted effect of over 40% in size
# Target sequence (P25779 123-467 limits assumed): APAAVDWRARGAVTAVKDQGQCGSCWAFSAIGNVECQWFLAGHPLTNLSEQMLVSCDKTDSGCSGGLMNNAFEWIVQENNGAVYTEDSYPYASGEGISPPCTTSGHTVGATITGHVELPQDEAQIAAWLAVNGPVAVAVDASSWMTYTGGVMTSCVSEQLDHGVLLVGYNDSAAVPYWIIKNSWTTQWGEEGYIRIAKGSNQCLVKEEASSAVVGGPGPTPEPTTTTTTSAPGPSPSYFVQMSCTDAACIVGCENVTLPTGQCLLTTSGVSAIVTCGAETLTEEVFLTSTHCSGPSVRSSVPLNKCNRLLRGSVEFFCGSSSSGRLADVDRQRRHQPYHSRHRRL
#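 Sodium acetate buffer (100 mM, pH 5.5) containing 5 mM DTT and 0.01% Triton X-100 hosted 1.5 nM cruzain and test compound for 15 min at room temperature. Cleavage of 2 uM Z-FR-AMC was then tracked by fluorescence.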
# Cruzain noTriton – qHTS Assay for Promiscuous and Specific Inhibitors of Cruzain (without detergent) | Cruzipain (Trypanosoma cruzi), P25779 | purified cruzain, Z-FR-AMC fluorescence, no detergent | Potency, µM, hits mostly inhibitors | 200,000 tested, 2.3% active; also: nearly all actives have a fitted effect of over 40% in size
#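 Detergent-free condition (0.00005% Triton X-100) in acetate buffer pH 5.5 with DTT. 1.5 nM enzyme and compound were pre-mixed 15 min, then 2 uM Z-FR-AMC substrate added; reaction progress from fluorescence change between first and third reads (60 s).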
# A number is an active result; i = inactive; ? = inconclusive; nt = no result given. The sample as a whole holds a higher share of hits than the screen did. Unless noted, calls follow the shape of the dose curve; as a rule, active = well fitted curve in the direction sought with a large enough effect; inconclusive = small, poorly fitted or top-dose-only effect, or another doubt; inactive = no such curve, though single readings can be large; an effect the other way counts as inactive or inconclusive.
SMILES,NS1 function inh,Cruzain Triton,Cruzain noTriton
CCCN(CCC)c1nc(N)c(C#N)c(CC#N)c1C#N,i,i,i
Cc1c(Cc2ccccc2)sc(/N=C/c2ccc3ccccc3c2)c1C(N)=O,?,i,6.31µM
COc1ccc(NC(=O)COc2ccc(N(C)S(=O)(=O)c3ccc(C)cc3)cc2)cc1,i,i,i
COc1ccc(-c2cc(C(=O)Nc3ccc(C)cc3)no2)cc1,i,i,20µM
COc1ccc(N2CCN(CCNC(=O)CCNS(=O)(=O)c3cccs3)CC2)cc1,i,i,i
COC(=O)c1ccc(C(C(=O)NC2CCCCC2)N(CCc2ccccc2)C(=O)Cc2cccs2)cc1 (stereo not given),i,i,13µM
Cc1c(Cc2ccc3c(c2)OCO3)sc(NC(=O)c2ccc3ccccc3c2)c1C(N)=O,i,i,10µM
O=C1OC(c2cccs2)=N/C1=C/c1ccc(-c2cccc(C(=O)O)c2)o1,i,nt,nt
O=[N+]([O-])c1cccc(/C=N\N2CCN(c3ccc(Cl)cc3)CC2)c1,i,i,25µM
O=C(CSc1ncc2c(n1)-c1cc(Cl)ccc1N(Cc1ccccc1)S2(=O)=O)NCc1ccccc1,nt,i,16µM
CCCCOC(=O)c1cccc(NC(=O)c2cc3ccccc3o2)c1,nt,i,i
CC(C)c1nc(N2CCN(C(=O)c3ccccc3)CC2)c(C#N)c2c1COC(C)(C)C2,i,i,i
Cn1cccc1/C=C1\SC(=S)N(NC(=O)c2ccccc2Cl)C1=O,i,i,i
O=C(/C=C/c1ccc(N2CCCCC2)c([N+](=O)[O-])c1)c1ccc(S(=O)(=O)N2CCCC2)cc1,i,i,32µM
COc1ccc(OC)c(NC(=O)CSc2nc3ccccc3cc2Cc2ccccc2)c1,i,i,20µM
CCOC(=O)c1c(-c2ccc(C)cc2)csc1NC(=S)NC(=O)c1ccccc1,i,i,25µM
O=C(NCc1ccccc1Cl)C(=O)NCC(c1cccs1)S(=O)(=O)c1cccs1 (stereo not given),nt,i,i
COc1ccc(-c2cc(C(=O)NC3=NCCS3)c3ccccc3n2)cc1OC,i,nt,nt
COCC(=O)OCC(=O)Nc1cc(C)c(C)cc1[N+](=O)[O-],i,i,i
Cc1ccc(-n2c(COc3c(C)cccc3C)nnc2SCC(=O)Nc2nccs2)cc1,i,i,25µM
Cc1cccc(-n2nnc(-c3nc(-c4cccs4)no3)c2N)c1,nt,i,i
O=C(c1ccc(COc2ccc(F)cc2)o1)n1cccn1,i,15.8µM,12.6µM
Cc1cccc(C)c1NC(=O)CSc1nc(C)c(CC(=O)c2ccc(Br)cc2)c(C)c1C#N,i,i,32µM
CCCn1c(-c2ccc(F)cc2)nc2c(NCCCN3CCCCC3C)nc(C)nc21 (stereo not given),nt,i,i
O=C(NCc1ccc(Cl)cc1)c1cc(S(=O)(=O)N2CCCCC2)c[nH]1,i,?,20µM
SMILES,NS1 function inh,Cruzain Triton,Cruzain noTriton
COc1ccccc1CNC(=O)c1cc2cccc3c2n1CCS3,nt,i,25µM
COc1ccc(Br)cc1CNC(=O)c1ccc2c(c1)N(Cc1ccc(C)cc1)CCS2,nt,i,10µM
CC1(C)C[C@](C)(C(=O)c2ccccc2)C=C1c1ccccc1,nt,i,i
Cc1cc(N)c2ccccc2n1,i,nt,nt
Cc1cccc(C)c1OCc1nnc(NC(=O)CSc2ccc(Cl)cc2)s1,i,i,25µM
Cc1sc2ncn(CC(=O)N3CCN(c4ccc(Cl)cc4)CC3)c(=O)c2c1S(=O)(=O)N1CCN(c2ncccn2)CC1,nt,i,?
COc1cc(OC)c(NC(=O)CCCn2nc(C)c3sc4ccccc4c3c2=O)cc1Cl,nt,i,i
COc1ccc(-c2nc(-c3ccccc3)c(NC(C)C)o2)cc1,nt,i,i
COc1ccccc1N1C(=O)[C@@H]2[C@H](C1=O)[C@H](C(=O)c1ccc(OC(C)=O)cc1)N1N=CC=C[C@@H]21,i,nt,nt
O=C(/C=C/Nc1ccc([N+](=O)[O-])cc1)c1ccc(Br)cc1,i,i,20µM
CCC(=O)Nc1sc(Cc2ccccc2)c(C)c1C(N)=O,i,nt,nt
COC(=O)c1ccc(CSc2nc3c([nH]c4ccccc43)c(=O)n2-c2cccc(OC)c2)o1,nt,i,25µM
O=C(O)[C@@H]1CCCN1Cc1ccc2c(c1)OCO2,i,i,i
CC(=O)Nc1nc(-c2cccc3ccccc23)cs1,i,nt,nt
CC(C)C(=O)NCCc1nc2ccccc2n1CCOc1ccccc1,i,i,i
CCC(C(=O)Nc1ccc(C)c(Cl)c1)n1c(=O)c(-c2ccccc2NC(C)=O)nc2ccccc21 (stereo not given),nt,i,i
CC(=O)[C@@H]1[C@@H]2C(=O)N(C3CCCCC3)C(=O)[C@@H]2C2c3ccccc3C=CN21 (stereo not given in full),?,i,i
O=C(CSc1oc(-c2ccc(F)cc2)nc1S(=O)(=O)c1ccccc1)c1ccc(Cl)cc1,nt,i,32µM
Cc1c(NC(=S)NC(=O)c2sc3ccccc3c2Cl)cccc1C(=O)O,i,nt,nt
COc1ccc(C(=O)Nc2ccc(-c3cc4ccccc4oc3=O)c(C)c2)cc1OC,nt,i,?
CC(C)C(NC(=O)c1ccco1)C(=O)NC1CCCCCC1 (stereo not given),i,nt,nt
CCOC(=O)C(NC(=O)NC1CCCCC1)(c1ccccc1)C(F)(F)F (stereo not given),i,i,3.16µM
O=C(Nc1nc(-c2cc(Cl)sc2Cl)cs1)c1cccs1,i,i,?
Cc1cnc(C(=O)OCC(=O)Nc2ccc(Cl)cc2)cn1,i,i,i
Cc1cccn2c(=O)c3cc(C(=O)NCC4CCCO4)c(=N)n(CC4CCCO4)c3nc12 (stereo not given),i,nt,nt
SMILES,NS1 function inh,Cruzain Triton,Cruzain noTriton
Cc1ccc(S(=O)(=O)c2nc(-c3ccc(F)cc3)oc2SCC(=O)c2ccccc2)cc1,nt,i,?
COC(=O)[C@@]1(Cc2ccc(OC)cc2)[C@H]2c3cc(C(=O)N(C)C)n(Cc4ccc(C)c(F)c4F)c3C[C@H]2CN1C(=O)c1ccccc1,nt,i,?
NC(=S)N=Nc1c(O)n(CC(=O)Nc2ccccc2)c2ccccc12,i,nt,nt
Cc1cc(/C=C(/C#N)c2nc3ccccc3[nH]2)c(C)n1-c1cc(C(=O)O)cc(C(=O)O)c1,i,nt,nt
COc1ccc([N+](=O)[O-])cc1COc1cc(C)cc2oc(=O)cc(-c3ccccc3)c12,i,i,32µM
O=C(c1ccc(COc2ccc(F)cc2)o1)n1cc(Br)cn1,i,14.1µM,?
CCc1ccc(-n2c(SCC(=O)NC(C)CC)nc3n[nH]c(C)c3c2=N)cc1 (stereo not given),nt,i,?
CCOC(=O)C(=O)c1csc(NC(=O)COc2ccc(N(C)S(=O)(=O)c3ccc(F)cc3)cc2)n1,i,i,i
CCOc1ccc2nc(N3CCCCCC3)sc2c1,i,i,i
COc1ccc(S(=O)(=O)N(CC(=O)Nc2ccc(C)cc2)c2ccc(C)cc2)cc1OC,nt,i,i
Cc1cccc(NC(=O)/C(C#N)=C\c2cn(CC(=O)O)c3ccccc23)c1,i,nt,nt
O=c1c(-c2cc(F)cc(F)c2)nc2cncnc2n1Cc1ccccc1,nt,i,i
O=C(NCc1nc2ccccc2n1Cc1ccccc1Cl)c1ccccc1,nt,i,i
N#Cc1c(NC(=O)c2ccccc2)sc2c1CCCCC2,i,i,i
